Screening results as filed in PubChem BioAssay.
NS1 function inh – qHTS Assay for Inhibitors of Influenza NS1 Protein Function | actives 0.4% (n = 270,000) | Potency, µM (titrated, usually from 46.1 µM); also: actives are rising curves; nearly all actives have a fitted effect of over 50% in size
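In this qHTS, NS1 from influenza A is expressed in budding yeast, where it slows growth. Cells are switched from glucose to 2% galactose medium (pH 6.0, -URA), treated with compound, and growth recovery is read at OD600.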
Shiga toxin inh – A qHTS for Small Molecule Inhibitors of Shiga Toxin. actives 9.2% (n = 290,000). Vero cells, Shiga toxin protein synthesis inhibition reporter. inhibition, % at 38.7 µM; in the data active = inhibition mostly above about 28%, no sharp cut-off; inactive = mostly below about 43%
Pf growth 48h – Primary qHTS for delayed death inhibitors of the malarial parasite plastid, 48 hour incubation. P. falciparum luciferase growth in erythrocytes, 48 h. Potency, µM (doses to about 28.7 µM), usual class: inhibitors. actives 5.9% (n = 310,000). AID 504832, 2011; active = well fitted inhibition curve with a large enough effect; inconclusive = small, poorly fitted or top-dose-only effect, or another doubt; inactive = no such curve, though single readings can be large or run the other way
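In quantitative HTS format, infected erythrocytes bearing luciferase-reporter parasites were treated for a single generation at 37 C. Luminescence after adding detection reagent served as the growth measure.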
Pf growth 96h – Primary qHTS for delayed death inhibitors of the malarial parasite plastid, 96 hour incubation | AID 504834, 2011 | Potency, µM (doses to about 28.7 µM), usual class: inhibitors | actives 6.9% (n = 320,000) | P. falciparum luciferase reporter growth, 96 h; active = well fitted inhibition curve with a large enough effect; inconclusive = small, poorly fitted or top-dose-only effect, or another doubt; inactive = no such curve, though single readings can be large or run the other way
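Plates of compound plus infected erythrocytes (2% hematocrit, 0.05% parasitemia final) incubate 96 hours, 37 C, 5% CO2. Detection reagent added; reduced luminescence from the parasites' luciferase reporter flags inhibition.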
Cycloheximide cs – Cycloheximide Counterscreen for Small Molecule Inhibitors of Shiga Toxin | cell reporter, cycloheximide protein synthesis inhibition counterscreen | max response, % | actives 12% (n = 300,000) | AID 2314, 2010; in the data active = max response mostly above about 13%, no sharp cut-off; inactive = mostly below about 14%; also: read at 38.3 µM for the half of the compounds with a filed dose
SARS PLP yeast – qHTS of Yeast-based Assay for SARS-CoV PLP | AID 485353, 2010 | Potency, µM (highest dose often 32.9 µM), most hits filed as activators | S. cerevisiae expressing SARS-CoV PLpro, growth rescue | actives 0.19% (n = 330,000); also: nearly all actives have a fitted effect of over 55% in size
Each line names hits and unclear results; the compound was inactive in the other large screens. The list is not random: actives were taken first. Their share in the collection is about 21%. Unless noted, calls follow the shape of the full dose curve.

COc1cc(/C=C/C(=O)OCC(=O)Nc2nnc(-c3ccccc3)o2)cc(OC)c1OC	Pf growth 96h inconclusive (no result: NS1 function inh, Shiga toxin inh, Cycloheximide cs)
O=C(Nc1ccc(N2CCOCC2)cc1)c1cc2c(s1)CCCCC2	Pf growth 48h inconclusive, Pf growth 96h inconclusive
Cc1ccc(Nc2nc(CSc3nnc(-c4ccccc4)n3C)cs2)cc1	Shiga toxin inh 51.6, Pf growth 96h inconclusive, Cycloheximide cs 31.6
COc1ccc(C(=O)/C=C/C(=O)N(CC(=O)NC2CCCCC2)Cc2ccccc2OC)c(O)c1	Pf growth 48h 9.3µM, Pf growth 96h inconclusive
Cn1c(N)c(C(=O)COC(=O)Cc2ccccc2)c(=O)n(C)c1=O	none (no result: NS1 function inh, Shiga toxin inh, Pf growth 48h, Pf growth 96h, Cycloheximide cs)
CCCC(=O)Nc1ccc(NC(=O)c2ccco2)c(OC)c1	Shiga toxin inh active, Pf growth 96h inconclusive, Cycloheximide cs 28
O=c1c2ccccc2nc(-c2ccccc2Cl)n1-c1ccc(O)cc1	Pf growth 48h inconclusive, Pf growth 96h inconclusive
CC(=O)NC(Cc1cc(C)ccc1C)C(=O)N1CCN(C(=O)c2ccc([N+](=O)[O-])cc2)CC1 (centres undefined)	Pf growth 96h inconclusive
COC(=O)C1=C(c2ccc(Cl)c(C(F)(F)F)c2)C[C@@H]2CC[C@H]1N2C(=O)N1CCOCC1	Pf growth 48h inconclusive, Pf growth 96h inconclusive (no result: NS1 function inh, Shiga toxin inh, Cycloheximide cs)
COc1ccc(NS(=O)(=O)c2c(F)cc(F)c(Cl)c2F)cc1S(=O)(=O)N1CCCCC1	none
CCc1ccc(NC(=O)C2CCN(S(=O)(=O)c3cnc[nH]3)CC2)cc1	Pf growth 48h inconclusive, Pf growth 96h 13µM
Cc1nn(C2CCOC(C)(C)C2)c2c1C(c1ccc3c(c1)OCO3)SCC(=O)N2 (centres undefined)	Pf growth 48h inconclusive, Pf growth 96h 9.3µM
COc1cccc(-c2nc(CS(=O)CC(=O)NC3CCCCC3)c(C)o2)c1 (centres undefined)	Pf growth 96h inconclusive
Cc1ccc(Nc2cc(C)c3c(O)cccc3n2)cc1C	Shiga toxin inh 76, Pf growth 48h 2.6µM, Pf growth 96h 2.6µM, Cycloheximide cs 46
Cc1ccc(NC(=O)COc2ccccc2)c(NC(=O)c2ccco2)c1	none
Cc1csc(SCC(=O)NC(=O)c2ccccc2)n1	none (no result: NS1 function inh, Shiga toxin inh, Cycloheximide cs)
Cc1cccc(OCc2nc(-c3cccnc3)no2)c1	Shiga toxin inh active, Cycloheximide cs 15.3
CC(=O)NCCc1nc2cc(NC(=O)c3ccccc3C)ccc2n1C	Pf growth 96h inconclusive
COc1ccc(N=C(C)c2c(O)[nH]c(=O)[nH]c2=O)cc1	none
C/C(=N\NC(=S)NC1CCCCC1)c1ccc(OC(F)F)cc1OC(F)F	Pf growth 48h inconclusive, Pf growth 96h inconclusive
CCC(=O)Nc1ccc(Nc2ccccc2)cc1	Shiga toxin inh 34, Pf growth 48h inconclusive, Cycloheximide cs 16
CCOCc1nnc(NC(=O)COc2ccc3c(c2)OCO3)s1	none
Cn1nc(C(=O)NCc2ccccc2CN2CCCC2)c2ccccc2c1=O	Pf growth 48h inconclusive, Pf growth 96h 15µM (no result: NS1 function inh, Shiga toxin inh, Cycloheximide cs)
O=C(CSc1nc2ccccc2[nH]1)N1CCN(c2ccccc2)CC1	Pf growth 48h inconclusive, Pf growth 96h inconclusive
COc1ccc(C2=NNC(c3cc(Cl)cc4c3OCOC4)C2)c(O)c1 (centres undefined)	Pf growth 48h 8.28µM, Cycloheximide cs 17.1
Cc1ccc(Cl)cc1N1CCN(C(=O)C2CCCN(S(=O)(=O)c3cnc[nH]3)C2)CC1 (centres undefined)	Pf growth 48h inconclusive, Pf growth 96h inconclusive
Cc1csc(SCC(=O)Nc2ccccc2)n1	NS1 function inh inconclusive, Shiga toxin inh 66, Cycloheximide cs 11
Cc1csc(SCC(=O)Nc2nnc(C)s2)n1	none
Cc1ccc(NCc2ccc(O)c3ncccc23)cc1C	Shiga toxin inh 54, Pf growth 96h inconclusive, Cycloheximide cs 36
COc1ccc(NC(=O)c2ccc3nc(C)sc3c2)cc1	Shiga toxin inh 128.8, Pf growth 96h inconclusive, Cycloheximide cs 64.3
CNC(C(=O)c1ccccc1)C(OC(C)=O)c1cccc([N+](=O)[O-])c1 (centres undefined)	Pf growth 48h inconclusive, Pf growth 96h 2.9µM
COC(=O)C1=C(c2ccc(Cl)c(C(F)(F)F)c2)C[C@@H]2CC[C@H]1N2C(=O)NCCOc1ccc(OC)cc1	Pf growth 48h inconclusive, Pf growth 96h inconclusive (no result: NS1 function inh, Shiga toxin inh, Cycloheximide cs)
Cc1ccc(-c2noc(-c3ccccc3Br)n2)cc1	Shiga toxin inh 65, Cycloheximide cs 35
O=C(O)C1C2C=CC3(CN(Cc4ccncc4)C(=O)C13)O2 (centres undefined)	none
C/C(=N/NC(=O)CSc1nc2ccccc2s1)c1ccncc1	none
Cc1ccc(S(=O)(=O)NC(=O)Nc2cc(C(C)(C)C)on2)cc1	none
COc1ccc(NC(=O)CCSc2nc(C)cs2)cc1	Shiga toxin inh 131, Cycloheximide cs 32
CC(C)CC(C(=O)OCC(=O)c1c(N)n(C)c(=O)n(C)c1=O)N1C(=O)c2ccccc2C1=O (centres undefined)	none
Cc1c(C(=O)N2CCCCC2)c(S(=O)(=O)NCc2ccc(Cl)cc2)c(C)n1C	none
C=C(C)CSc1nnc([C@@H](N)Cc2ccccc2)o1	Pf growth 96h inconclusive, Cycloheximide cs 18
O=C(CSc1nc2c(oc3ccccc32)c(=O)n1CC1CCCO1)NCc1ccccc1 (centres undefined)	none (no result: NS1 function inh, Shiga toxin inh, Cycloheximide cs)
Cc1nn(-c2ccccc2)c(N2CCCC2)c1/C=N/O	none (no result: Pf growth 96h)
FC(F)(F)c1ccccc1CNCc1ccc2c(c1)OCO2	none
Cc1cc(OC(C)C(=O)NCC2CCCO2)cc(C)c1Cl (centres undefined)	Pf growth 96h 5.2µM
Cn1cc(SCC(=O)Nc2nc3ccccc3s2)c2ccccc21	Cycloheximide cs 29
O=C(N/N=C1\CCCc2ccccc21)c1ccc([N+](=O)[O-])cc1	none
C/C(=N/NC(=O)c1ccccc1)C1=C(O)CC(C)(C)CC1=O	Pf growth 96h inconclusive
O=c1c2ccccc2nc(-c2ccc(Cl)cc2Cl)n1CCCn1ccnc1	Pf growth 48h inconclusive, Pf growth 96h inconclusive
O=[N+]([O-])c1ccc(N2CCc3ccccc3C2)nc1	Shiga toxin inh 54, Cycloheximide cs 28
CN(CC(=O)Nc1ccccc1C(F)(F)F)C(=O)c1ccc(-c2ccc(Cl)cc2)o1	Pf growth 48h 2.9µM, Pf growth 96h 2.6µM (no result: NS1 function inh, Shiga toxin inh, Cycloheximide cs)
N#Cc1ccccc1OCC(=O)Nc1ccc2c(c1)OCCCO2	Shiga toxin inh 77.3, Cycloheximide cs 49.8
Cc1cccn2c(=O)c3cc(C(=O)NC4CCCC4)c(=N)n(CCCN4CCOCC4)c3nc12	Pf growth 48h 2.33µM
